# Test results taken from PubChem BioAssay (NCATS).
# Inconclusive results are not listed. Where a call stands in place of a potency, no number is given. The source made the active and inactive calls. Unless noted, calls come from the whole dose curve; as a rule, active = well fitted curve in the direction sought with a large enough effect; inconclusive = small, poorly fitted or top-dose-only effect, or another doubt; inactive = no such curve, though single readings can be large; an effect the other way counts as inactive or inconclusive.
# What was measured:
# [1] = target: Catechol O-methyltransferase (Homo sapiens) (UniProt P21964); test: Confirmatory Screen for Target Class Profiling of Small Molecule Inhibitors of Methyltransferases (AID 1745852; calls by dose curve; note: potency is the fitted concentration of half-maximal effect); details: MTase-Glo luminescence, SAH detection, recombinant enzyme; measured here: COMT max response; stronger effect = lower value
# Catechol O-methyltransferase (Homo sapiens), sequence (P21964 whole entry, looked up): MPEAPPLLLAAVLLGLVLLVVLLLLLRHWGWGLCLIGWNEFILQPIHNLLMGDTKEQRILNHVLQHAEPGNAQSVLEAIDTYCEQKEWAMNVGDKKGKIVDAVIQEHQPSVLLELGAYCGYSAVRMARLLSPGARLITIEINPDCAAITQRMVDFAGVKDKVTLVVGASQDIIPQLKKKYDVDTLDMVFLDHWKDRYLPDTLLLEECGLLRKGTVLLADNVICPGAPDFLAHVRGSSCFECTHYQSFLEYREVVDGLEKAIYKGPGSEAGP
# [2] = target: Guanidinoacetate N-methyltransferase (Homo sapiens) (UniProt Q14353); test: as above; details: MTase-Glo luminescence, SAH detection, recombinant enzyme; activity change, negative = inhibition: at 57.3 µM (top of the series)
# [3] = target: Nicotinamide N-methyltransferase (Homo sapiens) (UniProt P40261); test: as above; details: MTase-Glo luminescence, SAH detection, recombinant enzyme; measured here: NNMT max response; stronger effect = lower value
# Nicotinamide N-methyltransferase (Homo sapiens), sequence (P40261 whole entry, looked up): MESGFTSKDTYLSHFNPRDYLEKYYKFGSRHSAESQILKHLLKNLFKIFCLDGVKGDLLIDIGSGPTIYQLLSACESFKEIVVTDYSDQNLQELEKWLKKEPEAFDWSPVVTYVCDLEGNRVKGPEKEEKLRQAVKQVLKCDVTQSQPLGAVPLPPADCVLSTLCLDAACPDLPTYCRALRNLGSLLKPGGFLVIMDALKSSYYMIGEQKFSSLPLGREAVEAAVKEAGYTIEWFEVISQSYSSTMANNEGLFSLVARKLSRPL
# [4] = target: Phenylethanolamine N-methyltransferase (Homo sapiens) (UniProt P11086); test: as above; details: MTase-Glo luminescence, SAH detection, recombinant enzyme; measured here: PNMT max response; stronger effect = lower value
# Phenylethanolamine N-methyltransferase (Homo sapiens), sequence (P11086 whole entry, looked up): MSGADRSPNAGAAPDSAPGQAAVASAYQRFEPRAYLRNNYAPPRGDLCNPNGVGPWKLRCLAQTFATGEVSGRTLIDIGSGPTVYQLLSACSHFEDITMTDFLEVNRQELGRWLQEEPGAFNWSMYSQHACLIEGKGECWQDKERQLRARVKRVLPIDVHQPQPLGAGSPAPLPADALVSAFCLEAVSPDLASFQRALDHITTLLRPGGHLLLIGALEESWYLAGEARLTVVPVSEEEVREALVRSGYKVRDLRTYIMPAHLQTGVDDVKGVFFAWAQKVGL
# [5] = target: Metallo-beta-lactamase type 2 (Klebsiella pneumoniae) (UniProt C7C422); test: qHTS to identify inhibitors of the New Delhi Metallo-beta-lactamase (NDM): assay validation screen against the NCATS LOPAC Collection (AID 1794843); details: NDM-1 enzyme, nitrocefin hydrolysis, absorbance 485 nm; series mostly up to 38.4 µM;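 note: nitrocefin turnover by NDM-1 measured as 485 nm absorbance at plateau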
# Metallo-beta-lactamase type 2 (Klebsiella pneumoniae), sequence (C7C422 whole entry, looked up): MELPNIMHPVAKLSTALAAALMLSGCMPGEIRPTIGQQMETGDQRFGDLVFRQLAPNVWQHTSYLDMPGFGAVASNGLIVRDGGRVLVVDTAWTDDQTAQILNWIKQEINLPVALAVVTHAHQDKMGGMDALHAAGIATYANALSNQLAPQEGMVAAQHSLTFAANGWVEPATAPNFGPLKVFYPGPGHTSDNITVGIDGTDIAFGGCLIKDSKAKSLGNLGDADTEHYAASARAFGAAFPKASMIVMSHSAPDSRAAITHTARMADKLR
# Summary of the method: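 Enzyme 2 nM final, 50 mM HEPES pH 7.0, 1 uM ZnSO4, 0.01% Tween20; cpds in DMSO, preincub w/ enzyme; + nitrocefin (50 uM stock); A485 at plateau; no-enzyme column as blank.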
# [6] = target: Glutathione peroxidase 1 (Homo sapiens) (UniProt P07203); test: Primary qHTS Assay for Inhibitors of Recombinant Selenoprotein Glutathione Peroxidase 1 (GPX1) (AID 1845191); details: recombinant GPX1, GR-coupled NADPH fluorescence, 15 min; series mostly up to 48.8 µM; note: nearly all actives have a fitted effect of over 65% in size
# Glutathione peroxidase 1 (Homo sapiens), sequence (P07203 whole entry, looked up): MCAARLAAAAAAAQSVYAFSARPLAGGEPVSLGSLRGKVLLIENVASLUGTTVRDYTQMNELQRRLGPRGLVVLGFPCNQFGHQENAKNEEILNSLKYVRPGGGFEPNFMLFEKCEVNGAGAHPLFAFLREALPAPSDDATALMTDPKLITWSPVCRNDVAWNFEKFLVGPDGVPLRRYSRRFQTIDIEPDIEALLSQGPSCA
# Summary of the method: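 GPX1 10 nM, GR 100 nM, GSH 1 mM, NADPH 0.5 mM, CHP 0.5 mM (final). 30-min cpd preincubation, RT. Ex340/Em450 read t=0, t=15 min.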
# [7] = target: Phospholipid hydroperoxide glutathione peroxidase GPX4 (Homo sapiens) (UniProt P36969); test: Primary qHTS Assay for Inhibitors of Recombinant Selenoprotein Glutathione Peroxidase 4 (GPX4) (AID 1845192); details: recombinant GPX4, GR-coupled NADPH fluorescence, 15 min; series mostly up to 50 µM; note: nearly all actives have a fitted effect of over 65% in size
# Phospholipid hydroperoxide glutathione peroxidase GPX4 (Homo sapiens), sequence (P36969 whole entry, looked up): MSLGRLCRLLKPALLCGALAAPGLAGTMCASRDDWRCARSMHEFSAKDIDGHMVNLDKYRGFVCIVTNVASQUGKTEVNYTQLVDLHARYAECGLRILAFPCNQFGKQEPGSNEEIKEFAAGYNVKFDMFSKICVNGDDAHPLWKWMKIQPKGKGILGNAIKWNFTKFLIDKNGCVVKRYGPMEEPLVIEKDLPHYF
# Summary of the method: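 qHTS, GR-coupled: GPX4 200 nM + cpd 30 min RT → GSH 1 mM, NADPH 0.5 mM, GR 100 nM → CHP 0.5 mM start; fluor 340/450 at t0 and t15 min; no-enzyme wells as control.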
# [8] = target: Luciferin 4-monooxygenase (Photinus pyralis) (UniProt P08659); test: Primary firefly luciferase (FLuc) qHTS assay for identification of artifact compounds. (AID 1845220); details: purified firefly luciferase, luminescence, 5 min; series mostly up to 54.1 µM; note: nearly all actives have a fitted effect of over 60% in size
# Summary of the method: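 qHTS, 15 min compound preincubation with substrate (10 uM luciferin, 10 uM ATP) at RT, then 10 nM FLuc; 5 min; luminescence; % inhibition vs no-enzyme/DMSO controls, 4-parameter Hill fit.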
# [9] = Primary fluorescence-based thiol-reactive (MSTI) qHTS assay for identification of artifact compounds. (AID 1845221); details: MSTI thiol-reactivity probe, 1 h; series mostly up to 53.8 µM;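 note: thiol-reactive compounds lower the probe fluorescence signal; nearly all actives have a fitted effect of over 65% in size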
# Summary of the method: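 Probe: MSTI 4 uM, PBS pH 7.4, 2% DMSO. Incubation 1 h, RT, light-protected. Readout fluorescence 525/598 nm.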
# [10] = Primary redox qHTS assay for identification of artifact compounds. (AID 1845223); details: Amplex Red/HRP redox cycling with DTT, fluorescence; series mostly up to 53.8 µM
# Summary of the method: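 Redox-cycling detection via DTT (250 uM final) oxidation coupled to Amplex Red (25 uM)/HRP (250 mU/mL) in HBSS. 15 min preincubation plus 30 min after DTT, room temperature. Ex/Em 525/598 nm; 4-parameter Hill fit against DMSO and 10 uM DA3003.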
# [11] = Quantitative High-Throughput drug screen in 47 multiple myeloma cell lines against the NCATS MIPE library collection: FR4_PLB cell viability assay (AID 1918924; note: nearly all actives have a fitted effect of over 35% in size; note: potency is the fitted concentration of half-maximal effect); details: FR4_PLB myeloma cells viability, CellTiter-Glo ATP, 48 h; series mostly up to 45.8 µM
# Summary of the method: (§1)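 qHTS of the MIPE 4.0 collection: 500 myeloma cells/well, 48 h drug exposure at 37C in 5% CO2, then CellTiter-Glo for 5 min at room temperature before luminescence reading.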
# [12] = Quantitative High-Throughput drug screen in 47 multiple myeloma cell lines against the NCATS MIPE library collection: Delta47_JCRB cell viability assay (AID 1918925; note: potency is the fitted concentration of half-maximal effect; nearly all actives have a fitted effect of over 45% in size); details: Delta47 myeloma viability, CellTiter-Glo ATP, 48 h; series mostly up to 45.8 µM
# Summary of the method: (§2)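 Approved and investigational drugs from MIPE 4.0 were added by pin tool to 500 cells per well. After 48 hours at 37C, ATP-based CellTiter-Glo luminescence indicated remaining viability.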
# [13] = Quantitative High-Throughput drug screen in 47 multiple myeloma cell lines against the NCATS MIPE library collection: EJM_DSMZ cell viability assay (AID 1918926; note: nearly all actives have a fitted effect of over 30% in size; note: potency is the fitted concentration of half-maximal effect); details: EJM myeloma cell viability, CellTiter-Glo ATP, 48 h; series mostly up to 45.8 µM
# Summary of the method: as §2
# [14] = Quantitative High-Throughput drug screen in 47 multiple myeloma cell lines against the NCATS MIPE library collection: AMO1_DSMZ cell viability assay (AID 1918927; note: nearly all actives have a fitted effect of over 30% in size); details: AMO1 myeloma cells viability, CellTiter-Glo ATP luminescence, 48 h; series mostly up to 45.8 µM
# Summary of the method: as §2
# [15] = Quantitative High-Throughput drug screen in 47 multiple myeloma cell lines against the NCATS MIPE library collection: ARD_JJKsccE7 cell viability assay (AID 1918929; note: potency is the fitted concentration of half-maximal effect); details: ARD myeloma cell line viability, CellTiter-Glo, 48 h; series mostly up to 45.8 µM
# Summary of the method: as §2
# [16] = Quantitative High-Throughput drug screen in 47 multiple myeloma cell lines against the NCATS MIPE library collection: Karpas620_DSMZ cell viability assay (AID 1918959); details: Karpas620 myeloma viability, CellTiter-Glo ATP luminescence, 48 h; series mostly up to 45.8 µM; note: nearly all actives have a fitted effect of over 30% in size; note: potency is the fitted concentration of half-maximal effect
# Summary of the method: as §1
# [17] = NCATS anti-infectives library activity on HEK293 viability as a counter-qHTS vs the C. elegans viability qHTS (AID 1745854); details: HEK293 viability counter-screen; series mostly up to 41.8 µM;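 note: HEK293 cells exposed to compounds for 24 hr before the viability read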; note: potency is the fitted concentration of half-maximal effect
# Summary of the method: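 Counter-screen for cytotoxicity: HEK293, 24 hr, 37C, compounds up to 41.7 uM final (a dilution series, 1:5). Readout CellTiter-Glo luminescence, 10 min RT. Digitonin control, 83.3 uM final.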
# [18] = NCATS anti-infectives library activity on the primary C. elegans qHTS viability assay (AID 1745855; calls by dose curve; note: potency is the fitted concentration of half-maximal effect); details: C. elegans worm area imaging, day 7
# Summary of the method: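 GFP read-out by 488 nm laser cytometry at day 0, 3 and 7, gated on object perimeter, area and peak intensity, scored viability of PE254-GFP-FLuc worms exposed to compound in S medium with bacterial capsules at 21 °C.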
# [19] = Quantitative High-Throughput drug screen in 47 multiple myeloma cell lines against the NCATS MIPE library collection: ARP1_JJKsccF8 cell viability assay (AID 1918928; note: nearly all actives have a fitted effect of over 40% in size; note: potency is the fitted concentration of half-maximal effect); details: ARP1 myeloma cells viability, CellTiter-Glo ATP, 48 h; series mostly up to 45.8 µM
# Summary of the method: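 500 cells/well; MIPE 4.0 library pinned in; 48 h, 37 °C, 5% CO2; CellTiter-Glo ATP luminescence. Controls: DMSO = 100% viability, medium only = 0%.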
smiles,measurement,setting,value
CNCCc1ccc(O)c(O)c1,activity,[1],109%
same,"activity change, negative = inhibition",[2],3.55%
same,activity,[3],-0.877%
same,activity,[4],1.2%
same,outcome,[5],inactive
same,Potency,[6],inactive
same,Potency,[7],inactive
CC(C)NC(C)Cc1ccc(I)cc1 (stereo not given),activity,[1],0.93%
same,"activity change, negative = inhibition",[2],2.72%
same,activity,[3],-9.49%
same,activity,[4],2.34%
same,outcome,[5],inactive
same,Potency,[6],inactive
same,Potency,[7],inactive
NCc1cc(=O)[nH]o1,outcome,[5],inactive
same,Potency,[6],inactive
same,Potency,[7],inactive
c1ccc(C2(c3ccccc3)CC2C2=NCCN2)cc1 (stereo not given),outcome,[5],inactive
same,Potency,[6],inactive
same,Potency,[7],inactive
Cc1[nH]nc2ccc(-c3cncc(OC[C@@H](N)Cc4c[nH]c5ccccc45)c3)cc12,activity,[1],-31.1%
same,Potency,[2],30400 nM (active)
same,activity,[3],-70.5%
same,activity,[4],-56.5%
same,Potency,[6],inactive
same,Potency,[7],inactive
same,outcome,[8],inactive
same,Potency,[9],inactive
same,outcome,[10],inactive
same,Potency,[11],833 nM (active)
same,Potency,[12],209 nM (active)
same,Potency,[13],935 nM (active)
same,Potency,[14],inactive
same,Potency,[15],inactive
same,Potency,[16],inactive
CC1=C(O)C(=O)C=C2C1=CC=C1[C@@]2(C)CC[C@@]2(C)[C@@H]3C[C@](C)(C(=O)O)CC[C@]3(C)CC[C@]12C,Potency,[17],7940 nM (active)
same,Potency,[18],4590 nM (active)
same,Potency,[6],inactive
same,Potency,[11],743 nM (active)
same,Potency,[12],833 nM (active)
same,Potency,[13],743 nM (active)
same,Potency,[15],1050 nM (active)
same,Potency,[16],1050 nM (active)
CCNC(=O)C[C@@H]1N=C(c2ccc(Cl)cc2)c2cc(OC)ccc2-n2c(C)nnc21,Potency,[17],inactive
same,Potency,[6],inactive
same,Potency,[7],inactive
same,outcome,[8],inactive
same,Potency,[9],inactive
same,outcome,[10],inactive
same,Potency,[12],418 nM (active)
same,Potency,[13],1050 nM (active)
same,Potency,[19],372 nM (active)
same,Potency,[15],264 nM (active)
same,Potency,[16],1050 nM (active)
CCCN(CCC)[C@@H]1CCc2ccc(O)cc2C1,activity,[1],3.68%
same,"activity change, negative = inhibition",[2],1.97%
same,activity,[3],-6.47%
same,activity,[4],6.74%
same,outcome,[5],inactive
same,Potency,[6],inactive
same,Potency,[7],inactive
Clc1cnc(Oc2ccc(Oc3ncc(Cl)cc3Cl)cc2)c(Cl)c1,outcome,[5],inactive
same,Potency,[6],inactive
same,Potency,[7],inactive
O=C(O)CC[N+](=O)[O-],outcome,[5],inactive
same,Potency,[6],inactive
same,Potency,[7],inactive
O=C1CCCN1CC#CCN1CCCC1,outcome,[5],inactive
same,Potency,[6],inactive
same,Potency,[7],inactive
O=S(=O)(F)Cc1ccccc1,Potency,[17],inactive
same,Potency,[6],inactive
same,Potency,[7],inactive
same,Potency,[11],inactive
same,Potency,[12],2960 nM (active)
same,Potency,[13],inactive
same,Potency,[14],inactive
same,Potency,[19],inactive
same,Potency,[15],inactive
same,Potency,[16],inactive
